From PubChem BioAssay
Records with an inconclusive call do not appear.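 Rule for the calls, unless noted: active = viability increase at or above a cutoff of the median across tested compounds plus 3 SD (cut at about 8.5% in these data, passing the limit was not always enough); inconclusive = some gains above the cutoff, reason not given; inactive = the rest.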

Key:
[1] = OD615 S. cerevisiae growth inhibition, permissive medium, pilot counter-assay, permissive growth control for S. cerevisiae lifespan shortening project (AID 705;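 active = growth inhibition above 25% in both replicates, a cutoff set 3 SD above the mean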); conditions: OD615, 24 h, at 10 µM, stronger effect = higher value
[2] = Restrictive medium S. cerevisiae growth inhibition, OD615, pilot screen of yeast lifespan reduction project, restrictive growth control (AID 706;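 active = growth inhibition above a set limit, 3 SD over mean compound inhibition, in both replicates, cut at about 43% in these data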;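 note: modified DeaD lifespan yeast strain shifted to restrictive glucose medium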); conditions: OD615, 48 h, at 10 µM, stronger effect = higher value
[3] = viability gain of MRP-1-high H69AR cells under doxorubicin, pilot screen, MRP-1 activator project, CellTiter-Glo, duplicate (AID 807); conditions: H69AR viability with doxorubicin, CellTiter-Glo luminescence; at 10 µM; stronger effect = higher value;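 note: compound pretreatment 18-22 h then 72 h combined with doxorubicin; 0% = doxorubicin alone and 100% = vehicle without doxorubicin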
[4] = growth suppression of beta-catenin knockout HCT116, pilot screen, human colon tumor cells (AID 823;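 active = cell viability at or below a set limit in both duplicate runs, the limit being the all-compound median minus 4 SD, cut at about 23% in these data, passing the limit was not always enough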;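 note: 0% = wells killed by 20 µM Hyamine and 100% = untreated DMSO cell wells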); conditions: CellTiter-Glo, 60 h, at 10 µM, stronger effect = lower value
[5] = growth suppression of PTEN-deleted HCT116, pilot screen, cell-based, HCT116 clonal line, CellTiter-Glo (AID 824;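 active = viability at or below 27.92% in each of two runs, the all-compound median minus 4 SD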;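 note: 0% = 20 µM Hyamine control and 100% = vehicle cell control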); conditions: 60 h, at 10 µM, stronger effect = lower value
[6] = inhibitors of the yeast RAM network, pilot screen, dse1pr::URA3 reporter, 5-FOA selection (AID 869;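 active = inhibition over a set limit, the all-compound mean plus 3 SD, in both replicate runs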;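 note: 0% = DMSO wells with no growth and 100% = 10 µM 1-NA-PP1 with full growth; RAM network block rescues cells from 5-FOA so hits raise OD615 growth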); conditions: S. cerevisiae dse1pr::URA3 5-FOA growth, OD615, 2 d, at 10 µM, stronger effect = higher value
[7] = RAM signaling pathway blockade in yeast – S. cerevisiae, Pdr1DBD-CYC8 efflux-inhibited sensitized strain, primary screen (AID 1298;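 active = RAM network inhibition above 8.4% in each of two replicates, 3 SD over the compound average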;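 note: 0% = DMSO untreated cells without growth and 100% = 10 µM 1-NA-PP1 full growth; higher means more yeast growth rescued from 5-FOA killing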); conditions: S. cerevisiae cbk1-as DSE1-URA3 strain, 5-FOA growth OD615, 2 d; at 50 µM; stronger effect = higher value

Cn1c(O)c(C=Nc2ccc(Cl)cc2)c(=O)n(C)c1=O
inactive: growth inhibition [1] -7.12% | growth inhibition [2] -0.49% | viability increase [3] -0.57% | viability [4] 96.2% | viability [5] 93.7% | inhibition [6] 0.685% | RAM network inhibition [7] 4.04%

O=C(O)C1CSC(c2cccnc2)N1 (stereo not given)
inactive: growth inhibition [1] -3.98% | growth inhibition [2] -8.32% | viability increase [3] -1.05% | viability [4] 99.3% | viability [5] 106% | inhibition [6] 3.04% | RAM network inhibition [7] 2.35%

CC12CN3CC(C)(CN(C1)C3c1cccnc1)C2=O (stereo not given)
inactive: growth inhibition [1] -9.24% | growth inhibition [2] 7.5% | viability increase [3] -0.3% | viability [4] 103% | viability [5] 100% | inhibition [6] 1.14% | RAM network inhibition [7] 9%

CC1=CC(=C2C(=O)NC(=O)NC2=O)C=C(C(F)(F)F)N1C(C)C
inactive: growth inhibition [1] -13.5% | growth inhibition [2] -9.69% | viability increase [3] -1.79% | viability [4] 92.5% | viability [5] 91.3% | inhibition [6] 2.69% | RAM network inhibition [7] 0.05%

COc1ccc2nc(NC(=O)CCc3nc(C4=CCN(C)CC4)no3)sc2c1
inactive: growth inhibition [1] -7.66% | growth inhibition [2] 2.61% | viability increase [3] -2.1% | viability [4] 79.2% | viability [5] 91.7% | inhibition [6] 2.04% | RAM network inhibition [7] 5.11%

c1ccc2c(CN3CCCCCCC3)c[nH]c2c1
inactive: growth inhibition [1] -9.45% | growth inhibition [2] 0.115% | viability increase [3] -6.65% | viability [4] 62.3% | viability [5] 67.8% | inhibition [6] 0.485% | RAM network inhibition [7] 5.27%

Nc1ccccc1C(=O)c1ccccc1
inactive: growth inhibition [1] -0.69% | growth inhibition [2] -1.46% | viability increase [3] -1.42% | viability [4] 90.9% | viability [5] 88.7% | inhibition [6] 0.55% | RAM network inhibition [7] 2.5%

Cc1cc(C)n2c(Br)c(CN3CC4CC(C3)c3cccc(=O)n3C4)nc2n1 (stereo not given)
inactive: growth inhibition [1] -3.02% | growth inhibition [2] -5.3% | viability increase [3] -2.43% | viability [4] 90.9% | viability [5] 105% | inhibition [6] 1.09% | RAM network inhibition [7] -0.1%

OC12Oc3ccccc3C=C1N1CCC2CC1 (stereo not given)
inactive: growth inhibition [1] 1.47% | growth inhibition [2] -1.35% | viability increase [3] 0.26% | viability [4] 99.1% | viability [5] 96.8% | inhibition [6] 1.48% | RAM network inhibition [7] 0.26%

CCCCCP(=O)(O)c1ccccc1
inactive: growth inhibition [1] -5.12% | growth inhibition [2] -13.1% | viability increase [3] -1.16% | viability [4] 95.2% | viability [5] 103% | inhibition [6] 0.735% | RAM network inhibition [7] 2.16%

O=c1cccc2n1CC1CC2CN(c2ncnc3c2cnn3-c2ccccc2)C1 (stereo not given)
inactive: growth inhibition [1] -14.6% | growth inhibition [2] -18.5% | viability increase [3] -1.4% | viability [4] 101% | viability [5] 101% | inhibition [6] 1.7% | RAM network inhibition [7] 1.58%

COc1ccc2[nH]c(C)c(CCN3CCC(=O)C(C)C3C)c2c1 (stereo not given)
inactive: growth inhibition [1] -4.37% | growth inhibition [2] -10.2% | viability increase [3] -2.73% | viability [4] 87.1% | viability [5] 93.1% | inhibition [6] 0.27% | RAM network inhibition [7] 3.24%

O=C(CN1CC(c2ccccc2)CC1=O)NCc1ccc(F)cc1 (stereo not given)
inactive: growth inhibition [1] -10.3% | growth inhibition [2] 12.3% | viability increase [3] 0.06% | viability [4] 103% | viability [5] 103% | inhibition [6] 2.63% | RAM network inhibition [7] -0.21%

Cc1ccc2cccc(OC(=O)N(C)c3ccccc3)c2n1
inactive: growth inhibition [1] -4.06% | growth inhibition [2] -4.96% | viability increase [3] -0.64% | viability [4] 95.5% | viability [5] 87.5% | inhibition [6] 1.67% | RAM network inhibition [7] 1.8%

O/N=C1\CCC2CN(C3CCCCC3)CC2C1 (stereo not given)
inactive: growth inhibition [1] 8.11% | growth inhibition [2] -1.4% | viability increase [3] -1.85% | viability [4] 109% | viability [5] 97.9% | inhibition [6] 0.775% | RAM network inhibition [7] 0.94%

C=C(C)c1cccc(C(C)(C)NC(=O)NC2CN3CCC2CC3)c1 (stereo not given)
inactive: growth inhibition [1] -5.2% | growth inhibition [2] 2.09% | viability increase [3] -1.24% | viability [4] 94.4% | viability [5] 93.9% | inhibition [6] -0.575% | RAM network inhibition [7] 0.82%

Cn1c(O)c(C(=NCCN2CCCCC2)c2ccccc2Cl)c(=O)n(C)c1=O
inactive: growth inhibition [1] -15% | growth inhibition [2] -13.6% | viability increase [3] -0.81% | viability [4] 87.3% | viability [5] 93.8% | inhibition [6] -0.185% | RAM network inhibition [7] 0.48%

CC12CNCC(C)(CNC1)C2O (stereo not given)
inactive: growth inhibition [1] 7.96% | growth inhibition [2] -2.77% | viability increase [3] -0.15% | viability [4] 97.5% | viability [5] 99.8% | inhibition [6] 1.12% | RAM network inhibition [7] 2.1%

CC(=O)Nc1ccc(OC(=O)N(C)c2ccccc2)cc1
inactive: growth inhibition [1] 1.69% | growth inhibition [2] -3.19% | viability increase [3] 0.24% | viability [4] 105% | viability [5] 100% | inhibition [6] 3.04% | RAM network inhibition [7] 3.59%

Cn1c(O)c(C=NCCc2c[nH]c3ccccc23)c(=O)n(C)c1=O
inactive: growth inhibition [1] -0.425% | growth inhibition [2] -3.75% | viability increase [3] -2.67% | viability [4] 101% | viability [5] 91.4% | inhibition [6] 1.54% | RAM network inhibition [7] -0.15%
